From PubChem BioAssay (EPA / NIEHS) come the findings set out here.

Experiment [1] deals with Bile acid receptor (Homo sapiens) (UniProt Q96RI1). The experiment in a line: ATG_IR1_CIS: Attagene CIS-FACTORIAL HepG2 Assay for human Nuclear Receptor Subfamily 1 Group H Member 4 (NR1H4), IR1 submotif (AID 2282946; active means hit-call score of the fitted dose curve at least 0.9, where 1 is the maximum; inactive means score below 0.9). The note with it: IR1 reporter transcription, actives raise or lower the signal. A digest of the protocol: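 HepG2 cells transiently transfected with multiple cis-promoter-driven reporter units to measure endogenous transcription factor activity; 24 h exposure. Reporter mRNA read by RT-PCR, FAM labelling, HpaI digestion and capillary electrophoresis. Bidirectional fit versus DMSO.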

For experiment [2], the target named is Hypoxia-inducible factor 1-alpha (Homo sapiens) (UniProt Q16665). The experiment in a line: ATG_HIF1a_CIS: Attagene CIS-FACTORIAL HepG2 Assay for human Hypoxia Inducible Factor 1 (HIF1A) (AID 2282951; active means hit-call score of the fitted dose curve at least 0.9, where 1 is the maximum; inactive means score below 0.9). The following applies: HepG2 Attagene cis-factorial HIF1a reporter transcription; actives raise or lower the signal. In a few lines: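 HepG2, transient cis-reporter library, 24 h dosing. RNA → RT (oligo dT) → PCR → 6-FAM primer extension → HpaI → CE. Bidirectional curve fit vs DMSO.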

A short description of experiment [3]: ATG_PPRE_CIS: Attagene CIS-FACTORIAL HepG2 Assay for human Peroxisome Proliferator-activated Response Element (PPRE) (AID 2282958; active means hit-call score of the fitted dose curve at least 0.9, where 1 is the maximum; inactive means score below 0.9). The note with it: HepG2 PPRE cis-element reporter, Attagene transcription factor profiling; actives raise or lower the signal. A digest of the protocol:
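Transcript-level reporter induction in transfected HepG2 cells after 24 h chemical exposure, quantified by fluorescence from RT-PCR products separated by capillary electrophoresis.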

The target in experiment [4] is Glucocorticoid receptor (Homo sapiens) (UniProt P04150). Put plainly: ATG_GR_TRANS: Attagene TRANS-FACTORIAL HepG2 Assay for human Glucocorticoid Receptor (GR) (AID 2282978).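 Further: activators score as hits since higher reporter transcript over DMSO is fitted.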 The note with it: HepG2 Attagene TRANS GR reporter, mRNA transcription. A digest of the protocol: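 Multiplexed TRANS reporter system, HepG2; 24 h exposure; RNA → oligo(dT) RT → reporter-specific PCR → 6-FAM primer extension → HpaI cut → CE fluorescence. Gain-of-signal vs DMSO.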

Experiment [5] concerns the target Bile acid receptor (Homo sapiens) (UniProt Q96RI1). The experiment in a line: ATG_FXR_TRANS: Attagene TRANS-FACTORIAL HepG2 Assay for Farnesoid X Receptor (FXR) (AID 2282979).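 Further: hits raise reporter mRNA above DMSO so AC50 marks FXR activation.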 The following applies: HepG2 Attagene TRANS FXR-GAL4 reporter transcription. In a few lines: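 Chimeric FXR-GAL4 activity in transiently transfected human HepG2 liver cells is scored as induction of reporter mRNA after 24 h of dosing. Detection uses RT-PCR with fluorescent labelling and capillary electrophoresis, with DMSO serving as baseline.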

In experiment [6] the target is Nuclear receptor subfamily 4 group A member 2 (Homo sapiens) (UniProt P43354). Put plainly: ATG_NURR1_TRANS: Attagene TRANS-FACTORIAL HepG2 Assay for human Nuclear Receptor Related Protein 1 (NURR1) (AID 2282985). The following applies: HepG2 Attagene TRANS reporter, mRNA readout. In a few lines: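 HepG2 cells transiently transfected with NURR1-Gal4 chimera and GAL4-UAS reporter units; after 24 hr compound exposure, reporter mRNA quantified by RT-PCR and capillary electrophoresis; gain of signal fitted against DMSO.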

For experiment [7], the target named is human Peroxisome Proliferator-activated Receptor alpha (PPARa), PPARA (gene 5465) (UniProt Q07869). The experiment in a line: ATG_PPARa_TRANS: Attagene TRANS-FACTORIAL HepG2 Assay for human Peroxisome Proliferator-activated Receptor alpha (PPARa) (AID 2283001).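 On AC50: potency for gain of reporter signal over DMSO so agonist or activator.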 A digest of the protocol:
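HepG2 cells transiently transfected with multiplexed GAL4-UAS reporters driven by exogenous chimeric NR-Gal4 proteins; reporter mRNA measured after 24 h dosing. Read-out by RT-PCR, 6-FAM labelling, HpaI digestion and capillary electrophoresis; gain of signal versus DMSO.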

Experiment [8] has as its target human Peroxisome Proliferator-activated Receptor delta (PPARd), PPARD (gene 5467) (UniProt Q03181). The experiment in a line: ATG_PPARd_TRANS: Attagene TRANS-FACTORIAL HepG2 Assay for human Peroxisome Proliferator-activated Receptor delta (PPARd) (AID 2283002). In a few lines:
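HepG2 cells transiently transfected with GAL4-UAS multiplexed reporter units driven by exogenous chimeric NR-GAL4 proteins; 24 h compound exposure. Reporter mRNA measured by RT-PCR, 6-FAM primer extension, HpaI digestion and capillary electrophoresis; gain of signal fitted relative to DMSO.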

The target of experiment [9] is Peroxisome proliferator-activated receptor gamma (Homo sapiens) (UniProt P37231). The experiment in a line: ATG_PPARg_TRANS: Attagene TRANS-FACTORIAL HepG2 Assay for human Peroxisome Proliferator-activated Receptor-gamma (PPARg) (AID 2283007). In a few lines: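 Human hepatoma HepG2, transient MRTU transfection, 24 h treatment. mRNA reporter signal by RT-PCR plus capillary electrophoresis, fluorescence detection; fitted for increase over DMSO negative control.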

The target in experiment [10] is human Thyroid Receptor alpha (THRa1), THRA (gene 7067) (UniProt P10827). Put plainly: ATG_THRa1_TRANS: Attagene TRANS-FACTORIAL HepG2 Assay for human Thyroid Receptor alpha (THRa1) (AID 2283014). A digest of the protocol: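 First, HepG2 cells receive multiple GAL4-UAS reporter units and the chimeric receptor. They are then dosed for 24 h, after which RNA is reverse-transcribed, amplified, labelled, HpaI-cut and sized by capillary electrophoresis; gain relative to DMSO is scored.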

Experiment [11] has as its target human Vitamin D Receptor (VDR), VDR (gene 7421) (UniProt P11473). The experiment in a line: ATG_VDR_TRANS: Attagene TRANS-FACTORIAL HepG2 Assay for human Vitamin D Receptor (VDR) (AID 2283022). In a few lines:
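Fluorescence of labelled reporter cDNA fragments, resolved by capillary electrophoresis, gives mRNA induction after 24 h treatment of HepG2 cells carrying transfected Gal4-fusion reporter units. Activity is fitted in the positive direction with DMSO as baseline.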

A short description of experiment [12]: TOX21_p53_BLA_p3_viability: Viability Assessment in the Tox21 HCT-116 p53 Agonism Beta-lactamase Assay, Phase 3 (AID 2283593).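 Further: cells exposed to compound for 16 h before reading.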 A digest of the protocol: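 HCT116 cells, 4000/well, dosed 5 h after plating by pin transfer (217-fold dilution from DMSO stock) and incubated 16 h at 37C, 5% CO2. Viability read as ATP luminescence with CellTiter-Glo after 30 min at room temperature.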

Experiment [13] is described as follows: TOX21_p53_BLA_p4_viability: Viability Assessment in the Tox21 HCT-116 p53 Agonism Beta-lactamase Assay, Phase 4 (AID 2283597).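 Further: hits lower the luminescence signal meaning cytotoxicity.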 A digest of the protocol: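 Compound exposure of HCT116 cells lasts 16 h at 37C, 5% CO2, with DMSO stocks diluted 217-fold. Cellular ATP is then quantified by CellTiter-Glo luminescence after 30 min at room temperature.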
A short description of experiment [14]: ACEA_ER_AUC_viability: ACEA Biosciences xCELLigence Real-Time Cell Analysis on Estrogen Receptor Agonism for Viability (AID 2283782).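 Further: continuous compound exposure with impedance area under curve over 80 h; hit means loss of impedance signal meaning reduced cell growth or viability.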 A digest of the protocol: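 T47D cells preconditioned in phenol red-free RPMI with charcoal-stripped FBS, then dosed with 8-point 1:4 series from 100 uM (up to 0.5% DMSO). Impedance monitored up to ~80 h; area-under-curve loss versus DMSO taken as viability.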

The target of experiment [15] is Nuclear receptor subfamily 1 group I member 3 (Homo sapiens) (UniProt Q14994). The experiment in a line: ATG_CAR_TRANS: Attagene TRANS-FACTORIAL HepG2 Assay for human Constitutive Androstane Receptor (CAR) (AID 2282969).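 Further: activators raise reporter mRNA above DMSO so AC50 marks induction.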 The following applies: HepG2 Attagene TRANS-FACTORIAL CAR reporter. A digest of the protocol:
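HepG2 cells transiently transfected with GAL4-UAS reporter units; TRANS format reads activity of exogenous chimeric NR-Gal4 protein. After 24 h dosing, reporter mRNA quantified by RT-PCR, 6-FAM labelling and capillary electrophoresis; gain of signal fitted against DMSO.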

Experiment [16] has as its target human RAR-related Orphan Receptor beta (RORb), RORB (gene 6096) (UniProt Q92753). The experiment in a line: ATG_RORb_TRANS: Attagene TRANS-FACTORIAL HepG2 Assay for human RAR-related Orphan Receptor beta (RORb) (AID 2283010). In a few lines:
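HepG2 cells transiently transfected with GAL4-UAS reporter units expressing chimeric NR-Gal4 protein; reporter mRNA measured 24 h after dosing by RT-PCR, 6-FAM labelling and capillary electrophoresis. Gain-of-signal fitted relative to DMSO baseline.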

In experiment [17] the target is human RAR-related Orphan Receptor gamma (RORg), RORC (gene 6097) (UniProt P51449). The experiment in a line: ATG_RORg_TRANS: Attagene TRANS-FACTORIAL HepG2 Assay for human RAR-related Orphan Receptor gamma (RORg) (AID 2283011). In a few lines:
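Activity is scored as increase in GAL4-UAS reporter mRNA over DMSO, detected by fluorescent RT-PCR and capillary electrophoresis in HepG2 cells transiently expressing a RORg-Gal4 chimera, 24 h after dosing.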

In experiment [18] the target is Oxysterols receptor LXR-alpha (Homo sapiens) (UniProt Q13133). Put plainly: ATG_LXRa_TRANS: Attagene TRANS-FACTORIAL HepG2 Assay for human Liver X Receptor alpha (LXRa) (AID 2282980). The note with it: HepG2 Attagene TRANS reporter, LXRa transactivation. A digest of the protocol: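 Transient HepG2 transfectants, 24 h dosing, RT-PCR/CE mRNA reporter quantitation; gain-of-signal vs DMSO.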

Experiment [19] can be described thus: ATG_M_19_TRANS: Attagene TRANS-FACTORIAL HepG2 Assay for M19 Transcription Factor (Internal Marker) (AID 2282974). The following applies: HepG2 Attagene TRANS-FACTORIAL M19 internal marker reporter. In a few lines: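 After transfection of HepG2 with GAL4-UAS-driven reporter constructs, cells are dosed for 24 h. Total RNA is reverse-transcribed, reporter sequences PCR-amplified and labelled, then HpaI-digested and sized by capillary electrophoresis.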

Experiment [20] in a line: ATG_GAL4_TRANS: Attagene TRANS-FACTORIAL HepG2 Assay for GAL4 (Internal Marker) (AID 2282976). The note with it: HepG2 Attagene TRANS GAL4 internal marker reporter. A digest of the protocol:
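Fluorescence from capillary electrophoresis of labelled RT-PCR products quantifies reporter mRNA induction after 24 h dosing of HepG2 cells carrying transfected GAL4-UAS reporter transcription units. Vehicle DMSO serves as baseline.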

Each structure is given as a SMILES string. Several values for one entry are separate records, joined by “and”; a condition that tells them apart may be missing. Identical values can stand only once. Records with an inconclusive call do not appear. A structure can be active in one record and inactive in another. Activity calls are given as the source filed them. How the source made its calls, unless noted: active means hit-call score of the fitted dose curve at least 0.9, where 1 is the maximum; inconclusive means response in the unintended direction; inactive means score below 0.9.

Glucocorticoid receptor (Homo sapiens), sequence (P04150 whole entry, looked up): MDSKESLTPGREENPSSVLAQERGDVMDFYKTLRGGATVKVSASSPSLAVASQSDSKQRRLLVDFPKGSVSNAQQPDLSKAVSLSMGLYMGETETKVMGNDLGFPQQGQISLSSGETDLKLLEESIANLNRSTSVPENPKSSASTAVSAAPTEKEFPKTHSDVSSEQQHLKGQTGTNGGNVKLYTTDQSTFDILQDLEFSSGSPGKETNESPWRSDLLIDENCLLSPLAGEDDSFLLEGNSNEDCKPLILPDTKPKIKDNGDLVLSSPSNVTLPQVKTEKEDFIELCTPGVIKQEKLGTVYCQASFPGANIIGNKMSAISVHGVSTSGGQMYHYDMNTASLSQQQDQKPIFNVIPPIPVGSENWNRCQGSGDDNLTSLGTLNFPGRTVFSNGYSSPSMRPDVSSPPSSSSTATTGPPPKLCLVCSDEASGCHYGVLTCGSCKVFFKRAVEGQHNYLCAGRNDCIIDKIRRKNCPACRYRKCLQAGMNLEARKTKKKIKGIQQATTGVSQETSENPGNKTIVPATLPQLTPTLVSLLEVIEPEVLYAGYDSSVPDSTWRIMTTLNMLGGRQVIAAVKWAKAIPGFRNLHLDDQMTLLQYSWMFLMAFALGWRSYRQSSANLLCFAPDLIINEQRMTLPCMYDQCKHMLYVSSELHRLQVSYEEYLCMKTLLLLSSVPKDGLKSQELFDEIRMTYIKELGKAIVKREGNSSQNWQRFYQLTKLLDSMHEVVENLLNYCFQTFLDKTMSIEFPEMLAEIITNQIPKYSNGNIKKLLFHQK
human Peroxisome Proliferator-activated Receptor delta (PPARd), PPARD (gene 5467), sequence (Q03181 whole entry, looked up, the tested form may be a part): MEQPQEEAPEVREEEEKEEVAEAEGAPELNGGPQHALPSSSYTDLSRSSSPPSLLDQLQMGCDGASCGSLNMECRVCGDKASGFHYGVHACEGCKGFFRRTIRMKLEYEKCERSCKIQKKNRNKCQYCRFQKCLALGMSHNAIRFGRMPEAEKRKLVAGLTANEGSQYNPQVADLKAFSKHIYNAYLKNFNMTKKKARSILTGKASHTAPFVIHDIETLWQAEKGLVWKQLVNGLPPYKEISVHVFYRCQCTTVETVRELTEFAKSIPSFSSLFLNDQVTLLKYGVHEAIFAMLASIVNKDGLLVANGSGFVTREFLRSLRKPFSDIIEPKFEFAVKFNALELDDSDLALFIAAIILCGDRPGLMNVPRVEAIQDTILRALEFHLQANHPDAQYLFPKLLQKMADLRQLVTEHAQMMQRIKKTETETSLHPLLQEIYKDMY
human Vitamin D Receptor (VDR), VDR (gene 7421), sequence (P11473 whole entry, looked up, the tested form may be a part): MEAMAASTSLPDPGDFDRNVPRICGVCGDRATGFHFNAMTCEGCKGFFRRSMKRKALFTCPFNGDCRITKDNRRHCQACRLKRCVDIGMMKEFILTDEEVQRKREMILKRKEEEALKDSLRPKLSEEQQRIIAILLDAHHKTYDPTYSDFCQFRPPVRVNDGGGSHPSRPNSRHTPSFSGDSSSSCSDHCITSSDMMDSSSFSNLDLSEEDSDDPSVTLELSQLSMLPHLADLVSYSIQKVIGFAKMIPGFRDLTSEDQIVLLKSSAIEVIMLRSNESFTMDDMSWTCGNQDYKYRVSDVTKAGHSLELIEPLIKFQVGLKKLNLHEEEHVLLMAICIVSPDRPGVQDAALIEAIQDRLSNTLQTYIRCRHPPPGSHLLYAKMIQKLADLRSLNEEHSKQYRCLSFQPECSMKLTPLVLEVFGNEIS
human RAR-related Orphan Receptor beta (RORb), RORB (gene 6096), sequence (Q92753 whole entry, looked up, the tested form may be a part): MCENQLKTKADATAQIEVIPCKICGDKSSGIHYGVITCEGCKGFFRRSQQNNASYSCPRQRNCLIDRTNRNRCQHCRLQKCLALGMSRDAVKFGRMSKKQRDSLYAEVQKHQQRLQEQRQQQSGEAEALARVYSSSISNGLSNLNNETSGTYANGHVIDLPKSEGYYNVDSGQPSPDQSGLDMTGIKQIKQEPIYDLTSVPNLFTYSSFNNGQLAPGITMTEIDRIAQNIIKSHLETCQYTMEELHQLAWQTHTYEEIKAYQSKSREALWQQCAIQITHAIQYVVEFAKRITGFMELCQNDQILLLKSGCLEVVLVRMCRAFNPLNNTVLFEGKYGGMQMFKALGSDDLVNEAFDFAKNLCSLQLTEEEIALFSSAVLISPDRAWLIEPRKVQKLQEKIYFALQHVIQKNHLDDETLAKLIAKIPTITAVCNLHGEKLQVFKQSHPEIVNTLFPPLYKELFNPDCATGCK
human RAR-related Orphan Receptor gamma (RORg), RORC (gene 6097), sequence (P51449 whole entry, looked up, the tested form may be a part): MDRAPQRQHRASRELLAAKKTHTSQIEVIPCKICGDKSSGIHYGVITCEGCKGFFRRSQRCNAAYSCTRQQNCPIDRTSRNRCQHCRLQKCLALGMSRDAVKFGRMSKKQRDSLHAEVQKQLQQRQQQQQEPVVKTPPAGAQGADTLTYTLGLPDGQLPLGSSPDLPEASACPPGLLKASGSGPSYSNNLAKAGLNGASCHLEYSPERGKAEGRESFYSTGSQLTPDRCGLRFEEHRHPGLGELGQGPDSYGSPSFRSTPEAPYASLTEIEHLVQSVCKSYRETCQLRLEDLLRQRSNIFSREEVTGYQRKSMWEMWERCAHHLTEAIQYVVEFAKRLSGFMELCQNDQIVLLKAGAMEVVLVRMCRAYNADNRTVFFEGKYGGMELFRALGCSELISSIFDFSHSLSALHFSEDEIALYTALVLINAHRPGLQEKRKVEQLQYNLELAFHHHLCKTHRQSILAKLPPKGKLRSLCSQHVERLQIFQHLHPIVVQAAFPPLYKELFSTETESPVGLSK
Nuclear receptor subfamily 4 group A member 2 (Homo sapiens), sequence (P43354 whole entry, looked up, the tested form may be a part): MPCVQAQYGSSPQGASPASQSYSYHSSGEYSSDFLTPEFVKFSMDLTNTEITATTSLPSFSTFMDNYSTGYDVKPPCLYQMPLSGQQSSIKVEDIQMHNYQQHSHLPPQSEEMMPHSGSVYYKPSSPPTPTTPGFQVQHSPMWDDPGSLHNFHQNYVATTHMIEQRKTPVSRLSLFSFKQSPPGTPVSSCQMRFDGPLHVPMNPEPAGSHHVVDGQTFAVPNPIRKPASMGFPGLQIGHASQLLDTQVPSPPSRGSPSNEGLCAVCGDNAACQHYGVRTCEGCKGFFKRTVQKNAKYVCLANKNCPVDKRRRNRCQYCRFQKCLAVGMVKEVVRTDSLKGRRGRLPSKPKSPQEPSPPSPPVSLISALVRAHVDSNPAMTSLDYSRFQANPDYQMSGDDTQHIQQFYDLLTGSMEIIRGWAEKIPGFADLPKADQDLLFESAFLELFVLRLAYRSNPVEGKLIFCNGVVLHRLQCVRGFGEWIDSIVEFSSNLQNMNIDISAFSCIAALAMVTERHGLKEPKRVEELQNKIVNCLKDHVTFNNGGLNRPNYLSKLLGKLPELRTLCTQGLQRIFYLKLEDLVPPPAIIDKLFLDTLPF
Hypoxia-inducible factor 1-alpha (Homo sapiens), sequence (Q16665 whole entry, looked up): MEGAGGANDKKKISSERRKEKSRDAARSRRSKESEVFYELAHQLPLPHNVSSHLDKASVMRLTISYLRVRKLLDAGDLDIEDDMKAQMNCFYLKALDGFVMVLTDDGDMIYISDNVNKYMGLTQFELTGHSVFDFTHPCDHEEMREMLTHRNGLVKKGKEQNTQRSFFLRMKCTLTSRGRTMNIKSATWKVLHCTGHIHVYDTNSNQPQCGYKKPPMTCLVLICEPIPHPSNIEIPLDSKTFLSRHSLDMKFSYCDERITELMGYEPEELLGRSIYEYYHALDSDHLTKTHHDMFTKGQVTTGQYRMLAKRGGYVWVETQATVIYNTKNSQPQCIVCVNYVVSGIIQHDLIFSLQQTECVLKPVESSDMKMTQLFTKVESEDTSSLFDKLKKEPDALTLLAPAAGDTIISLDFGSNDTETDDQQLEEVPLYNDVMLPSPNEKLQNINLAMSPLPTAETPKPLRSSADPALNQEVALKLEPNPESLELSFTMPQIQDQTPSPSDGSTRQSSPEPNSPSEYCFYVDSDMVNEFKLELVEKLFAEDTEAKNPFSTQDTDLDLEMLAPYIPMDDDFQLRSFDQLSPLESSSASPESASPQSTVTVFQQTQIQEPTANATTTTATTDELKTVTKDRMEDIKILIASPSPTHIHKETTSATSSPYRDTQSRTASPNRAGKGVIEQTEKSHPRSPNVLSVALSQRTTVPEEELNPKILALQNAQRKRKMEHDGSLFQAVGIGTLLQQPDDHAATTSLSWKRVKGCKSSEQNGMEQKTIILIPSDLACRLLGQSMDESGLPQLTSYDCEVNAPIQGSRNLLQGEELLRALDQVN
human Thyroid Receptor alpha (THRa1), THRA (gene 7067), sequence (P10827 whole entry, looked up, the tested form may be a part): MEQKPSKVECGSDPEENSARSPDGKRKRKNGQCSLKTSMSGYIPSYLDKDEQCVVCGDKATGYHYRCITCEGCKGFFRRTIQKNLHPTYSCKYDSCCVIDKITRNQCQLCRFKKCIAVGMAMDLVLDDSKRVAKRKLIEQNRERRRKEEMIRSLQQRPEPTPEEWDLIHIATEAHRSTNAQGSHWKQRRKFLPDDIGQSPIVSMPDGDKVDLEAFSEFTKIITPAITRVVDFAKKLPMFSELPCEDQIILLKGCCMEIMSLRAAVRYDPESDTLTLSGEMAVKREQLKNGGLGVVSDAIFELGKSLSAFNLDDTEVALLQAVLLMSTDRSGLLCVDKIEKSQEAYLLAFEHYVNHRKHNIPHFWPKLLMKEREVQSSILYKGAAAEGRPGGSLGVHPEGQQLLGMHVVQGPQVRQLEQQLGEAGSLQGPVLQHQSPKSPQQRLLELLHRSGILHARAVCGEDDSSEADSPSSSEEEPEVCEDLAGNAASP
Oxysterols receptor LXR-alpha (Homo sapiens), sequence (Q13133 whole entry, looked up): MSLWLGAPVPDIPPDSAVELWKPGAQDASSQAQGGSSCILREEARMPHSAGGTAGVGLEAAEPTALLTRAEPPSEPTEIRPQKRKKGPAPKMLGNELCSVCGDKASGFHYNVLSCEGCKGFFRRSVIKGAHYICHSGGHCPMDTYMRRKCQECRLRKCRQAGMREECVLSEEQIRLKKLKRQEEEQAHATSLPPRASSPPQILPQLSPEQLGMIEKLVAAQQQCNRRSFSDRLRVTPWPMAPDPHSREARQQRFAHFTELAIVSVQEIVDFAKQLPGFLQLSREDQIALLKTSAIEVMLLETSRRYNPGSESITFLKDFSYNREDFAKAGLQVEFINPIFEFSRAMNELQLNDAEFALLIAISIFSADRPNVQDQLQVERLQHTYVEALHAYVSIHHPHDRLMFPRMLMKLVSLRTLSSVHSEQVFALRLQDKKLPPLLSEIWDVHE

One may read the AC50 as the concentration giving half of the maximal activity seen. Take `CCCCCC[C@@H](O)C/C=C\CCCCCCCC(=O)O`: the AC50 in experiment [1] is 149 µM (active); in experiment [3], 45.7 µM (active); in [6], 108 µM (active); in experiment [7], 8.72 µM (active); in experiment [8], 27.3 µM (active); in experiment [9] it was 27.4 µM (active). Also, the AC50 in experiment [12] is 30.5 µM (active); in [13] it was 40.5 µM (active) and 27.9 µM (active). Further, the call in [2], in experiment [4], in experiment [5], in experiment [10], in experiment [11] and in [12] was inactive. For the same compound, the result in [13] and in [14] was inactive.

As for `CC/C=C\CC/C=C/C(OCC)OCC`, the compound was called inactive in experiment [2], in experiment [15], in [6], in experiment [7], in experiment [8] and in [16]. Also, the call in [17], in experiment [10] and in [13] was inactive. Besides, the AC50 in experiment [14] was 82.5 µM (active).

In the case of `COc1cccc(OC)c1C(=O)O`, the compound was called inactive in experiment [15], in experiment [18], in experiment [17], in experiment [11], in experiment [13] and in experiment [14].

On to `Clc1ccccn1`, for which the compound was called inactive in [1], in experiment [2], in experiment [19], in [20], in [5] and in experiment [17]. Besides, the compound was classed as inactive in experiment [10], in experiment [12] and in [14].

As for `O=S(=O)(O)c1cccc2ccccc12`, the result in experiment [2], in experiment [3], in [7], in experiment [8], in [9] and in experiment [17] was inactive. Further, the result in experiment [10] and in experiment [14] was inactive.

Regarding `CC/C=C/CCO`, the compound was called inactive in experiment [1], in experiment [2], in [20], in experiment [5], in [18] and in experiment [6]. In addition, the outcome in [17], in experiment [10], in experiment [11] and in experiment [13] was inactive.

Regarding `C=CCOC(=O)C(=C)C`, the compound was called inactive in [2], in experiment [20], in experiment [4], in [7], in experiment [8] and in [16]. In addition, the compound was classed as inactive in [11], in experiment [12], in experiment [13] and in experiment [14].

As for `Cc1cc2nc3c(=O)[nH]c(=O)nc-3n(C[C@H](O)[C@H](O)[C@H](O)CO)c2cc1C`, the call in [1], in [19], in [20], in experiment [5], in [18] and in experiment [7] was inactive. Further, the call in experiment [16], in experiment [17], in experiment [10], in experiment [12] and in experiment [13] was inactive. Also, the AC50 in experiment [14] is 47 µM (active).

Turning to `O=[N+]([O-])c1ccc(ON=Cc2cc(Br)c(O)c(Br)c2)c([N+](=O)[O-])c1`, the AC50 in [12] is 34.4 µM (active). In addition, the compound was classed as inactive in [13].

In the case of `NCc1ccccc1`, the call in experiment [2], in experiment [15], in experiment [19], in experiment [20], in experiment [4] and in [7] was inactive. Moreover, the result in [17], in experiment [12] and in experiment [13] was inactive. Besides, in experiment [14], the AC50 was 50 µM (active).
